# Source: PubChem BioAssay (National Center for Advancing Translational Sciences (NCATS))
# HT1080-NT tox – kills 2HG-producing HT-1080-NT fibrosarcoma cells | HT-1080-NT fibrosarcoma viability, CellTiter-Glo ATP luminescence, 48 h | hit rate 1.6% among 360,000 | Potency, µM (highest dose often 46.1 µM), inactives show top-dose activity, negative = less viability, most hits filed as cytotoxic | AID 686970;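 also: NT is the 2HG producing partner of a matched IDH1 knockdown line; potency is read from the fitted curve at half-maximal effect; 0% = DMSO-treated cells and -100% = media-only wells without cells; nearly all actives have a fitted effect of over 55% in size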
#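 HT-1080-NT; 750 cells/well; 5% FBS RPMI; 48 h compound, 37 degrees C; CellTiter-Glo luminescence; curve fitting and curve-class assignment.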
# TDP1 cell noCPT – qHTS for Inhibitors of human tyrosyl-DNA phosphodiesterase 1 (TDP1): qHTS in cells in absence of CPT | Potency, µM (series often up to 46.2 µM), inactives show top-dose activity change, negative = growth inhibition, most hits filed as inhibitors | DT40 Tdp1-/- hTDP1 cells, no CPT, ATP luminescence, 48 h | AID 686978, 2013 | hit rate 15% among 420,000; also: potency is read from the fitted curve at half-maximal effect; nearly all actives have a fitted effect of over 55% in size
#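 Cells were dispensed at 400 per well, compounds added by pin tool, plates incubated ≥48 hr at 37 °C, then CellTiter-Glo added for 30 min at room temperature before luminescence reading. Line: DT40 Tdp1-/- complemented with hTDP1; camptothecin omitted.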
# IL-1B inflam inh – inhibitors of inflammasome signaling (IL-1 beta secretion). THP-1 LPS/ATP IL-1B secretion, AlphaLISA, 16 h; active compounds read low. activity change, % at 57.5 µM. AID 743279. hit rate 4.7% among 360,000; in the data active = activity change below about -50%; inconclusive = mostly about -30% to -49%
#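 THP-1 cells pretreated 1 hr with compounds (up to 57.5 uM final), then stimulated with LPS (250 ng/mL final) plus ATP (1.25 mM final); secreted IL-1B measured by AlphaLISA after 16 hr, decreased signal indicating inhibition.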
# TDP1 cell CPT – DT40-hTDP1 cell growth loss with CPT | hit rate 12% among 420,000 | Potency, µM (doses to about 46.2 µM), for the others: at the highest dose activity change, negative = growth inhibition, actives largely listed as inhibitors | chicken DT40 Tdp1-/-;hTDP1 cells + 20 nM CPT, ATP luminescence, 48 h; also: potency is read from the fitted curve at half-maximal effect; nearly all actives have a fitted effect of over 55% in size
#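 Cell growth measured by CellTiter-Glo luminescence after a minimum 48 h, 37 C compound exposure with 20 nM CPT in Tdp1-knockout DT40 cells stably expressing hTDP1, seeded 400/well; qHTS titration format.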
# ELG1 DNA repair – ELG1-dependent DNA repair inhibition; HEK293T ELG1-luciferase reporter, luminescence, 16 h; DNA damage induced by 5-fluorouridine; Potency, µM (top dose mostly 46.1 µM), for inactives: top-dose activity change, negative = inhibition, usual class: inhibitors; hit rate 2.3% among 330,000; AID 504467; also: potency is read from the fitted curve at half-maximal effect; nearly all actives have a fitted effect of over 55% in size
#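 Cells (2,000 per well) received 5-fluorouridine plus test compound or DMSO and were incubated 16 hr at 37 °C, 5% CO2. Luciferase activity was read by luminescence 30 min after ONE-Glo addition; signal suppression marked inhibition of damage-induced ELG1 function.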
# HT1080 IDH1KD tx – HT-1080 IDH1 knockdown cell toxicity (counter line) | AID 686971 | HT-1080 IDH1 knockdown viability, ATP luminescence, 48 h | hit rate 2% among 360,000 | Potency, µM (highest dose often 46.1 µM), for inactives: at the highest dose activity, negative = toxicity, hits mostly cytotoxic;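 also: potency is read from the fitted curve at half-maximal effect; 0% = DMSO wells and -100% = cell-free medium wells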
#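 Viability of IDH1-knockdown HT-1080 fibrosarcoma cells was assessed by CellTiter-Glo after 48 h at 37 °C with titrated compound; concentration-effect curves were classified by fit quality and response size.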
# * = called active by the depositor; ? = inconclusive; . = not tested or not shown; [ ] = remark or other dose. Only some compounds are listed: those with a hit (about 19% of all), similar ones and a draw of the others. Unless noted, calls follow the shape of the dose curve; as a rule, active = well fitted curve in the direction sought with a large enough effect; inconclusive = small, poorly fitted or top-dose-only effect, or another doubt; inactive = no such curve, though single readings can be large; an effect the other way counts as inactive or inconclusive. Unless noted, % is scaled to controls: 0 for no effect and ±100 for the full control effect.
SMILES,HT1080-NT tox,TDP1 cell noCPT,IL-1B inflam inh,TDP1 cell CPT,ELG1 DNA repair,HT1080 IDH1KD tx
COc1cc(NC(=O)c2ccc(C(=O)Nc3cc(OC)c(Cl)cc3OC)cc2)c(OC)cc1Cl,.,1%,.,-3%,.,.
Cc1ccccc1-n1ncc2c1CC(C)(C)CC2NC(=O)CSc1ccncc1 (stereo unspecified),7%,16µM*,-9,?,-7%,0%
COc1ccc(CONS(=O)(=O)c2ccc(NC(C)=O)cc2)cc1Cl,-12%,?,9,21µM*,-14%,-26%
Cc1ccc(Cn2c(C3CCCN3c3nc(-c4ccc(F)cc4)cs3)nc3cc(C(=O)NCCCO)ccc32)cc1 (stereo unspecified),?,?,1,21µM*,.,?
Cc1ccc(S(=O)(=O)N2CCOCC2)cc1NC(=O)c1cc(-c2ccccn2)nc2ccccc12,?,-27%,-51*,?,?,?
Cn1c(NCC(O)c2ccccc2)nc2c1c(=O)n(Cc1ccc(Cl)cc1)c(=O)n2C (stereo unspecified),?,21µM*,-18,16µM*,?,8%[9.24 µM]
Cc1cccc(NC(=O)c2cn(-c3ccccc3)nc2-c2ccccc2)c1,-5%,16µM*,-1,?,-25%,1%
CN1CCC2(CC1)CCN(C(=O)c1ccncc1)CC2,.,0%,.,6%,.,.
CCOc1ccc(NCc2cccn2-c2nnc(N3CCC(C(=O)NCCCN4CCCCC4)CC3)s2)cc1,-26%,23µM*,-6,?,-5%,0%
CCCN(CCC)CCNC(=O)C1CCCN(S(=O)(=O)c2cccc3nsnc23)C1 (stereo unspecified),.,-11%,.,10%,.,.
CCOC(=O)c1ccc(N2C(=O)c3n[nH]c(C)c3C2c2cccnc2)cc1 (stereo unspecified),1%,-24%,-3,-26%,-17%,7%
Cc1ccc(NC(=O)CCN2CCC(C(N)=O)CC2)cc1,12%,-12%,10,0%,0%,15%
CC(C)(C)OC(=O)NCCCC[C@H](NC(=O)c1[nH]cnc1C(=O)N[C@@H](Cc1ccccc1)C(=O)OCc1ccccc1)C(=O)OC(C)(C)C,?,?,-7,?,-5%,3%
CCCCNC(=O)C1CCN(Cc2nc(-c3ccc(OC)c(OC)c3)oc2C)CC1,.,-24%,.,-11%,.,.
NC(=O)c1csc(CCNC(=O)c2ccccc2)n1,7%,1%,-21,-1%,.,4%
Cc1ccc(NC(=O)[C@@H](c2ccccc2)N2Cc3ccccc3C2=O)cc1,.,3%,.,3%,.,.
CCC(C)c1ccc(NC(=S)NCc2ccccc2OC)cc1 (stereo unspecified),-27%,23µM*,22,?,?,-20%
COc1cccc(Cn2c(Oc3cccc(C)c3)nc3c2c(=O)n(C)c(=O)n3C)c1,?,23µM*,-16,21µM*,?,?
Cc1ccc(Cl)cc1N1CCN(C(=O)c2noc3c2CCCC3)CC1,.,?,.,12µM*,.,.
COC(=O)c1ccc(N(C(=O)CNC(=O)c2ccco2)C(C(=O)NC2CCCC2)c2ccco2)cc1 (stereo unspecified),-5%,23µM*,7,?,-1%,0%
C=CCOc1ccccc1CNc1cccc(F)c1,1%,-28%,-5,?,14%,0%
COc1ccc(N2CCOCC2)c(NC(=O)c2cccs2)c1,-15%,?,-20,?,-27%,-13%
